A number with no mark means an inactive call. Records with an inconclusive call do not appear. A call without a number means that no potency is given here. The source made the active and inactive calls. Unless noted, calls come from the whole dose curve; as a rule, active = well fitted curve in the direction sought with a large enough effect in the repeat runs; inconclusive = weak or mixed curves; inactive = no such curve, though single readings can be large; an effect the other way counts as inactive or inconclusive.
How the values were obtained:
[1] = A CellTox Green Cytotoxicity Assay to monitor cytotoxicity in HepG2 cells - 8 hour (AID 1224890); note: nearly all actives have a fitted effect of over 45% in size
Method in brief: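 Cells and non-lytic dye reagent are dispensed together (600 HepG2 cells/well) and incubated 5 h before DMSO compound transfer. Kinetic fluorescence is then recorded in the same wells during 40 h at 37 C.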

[2] = qHTS assay to identify small molecule antagonists of the estrogen receptor alpha (ER-alpha) signaling pathway using the BG1 cell line in the presence of 0.1 nM 17-beta-estradiol - cell viability counter screen (AID 1259241); note: nearly all actives have a fitted effect of over 40% in size
Method in brief: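 The cell line endogenously expresses full-length ER-alpha and carries four EREs driving luciferase. Cells are cultured 5 days hormone-free, treated 22 hr with compounds and 0.1 nM estradiol, then viability is read by fluorescence.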

[3] = qHTS assay to identify small molecule antagonists of the androgen receptor (AR) signaling pathway using the MDA cell line in the presence of 0.5 nM R1881 - cell viability counter screen (AID 1259242); note: nearly all actives have a fitted effect of over 45% in size
Method in brief: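 Steps: plate MDA-kb2 cells, rest 5 hr at 37C without CO2; pin in compounds in DMSO; add R1881 to 0.5 nM final; incubate 16 hr; add CellTiter-Fluor, 30 min; read fluorescence.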

[4] = biological target: Androgen receptor (Homo sapiens) (UniProt P10275); assay: qHTS assay to identify small molecule antagonists of the androgen receptor (AR) signaling pathway using the MDA cell line in the presence of 0.5 nM R1881 (AID 1259243); note: nearly all actives have a fitted effect of over 50% in size; note: potency is the fitted concentration of half-maximal effect
Chain of Androgen receptor (Homo sapiens) (P10275 whole entry, looked up): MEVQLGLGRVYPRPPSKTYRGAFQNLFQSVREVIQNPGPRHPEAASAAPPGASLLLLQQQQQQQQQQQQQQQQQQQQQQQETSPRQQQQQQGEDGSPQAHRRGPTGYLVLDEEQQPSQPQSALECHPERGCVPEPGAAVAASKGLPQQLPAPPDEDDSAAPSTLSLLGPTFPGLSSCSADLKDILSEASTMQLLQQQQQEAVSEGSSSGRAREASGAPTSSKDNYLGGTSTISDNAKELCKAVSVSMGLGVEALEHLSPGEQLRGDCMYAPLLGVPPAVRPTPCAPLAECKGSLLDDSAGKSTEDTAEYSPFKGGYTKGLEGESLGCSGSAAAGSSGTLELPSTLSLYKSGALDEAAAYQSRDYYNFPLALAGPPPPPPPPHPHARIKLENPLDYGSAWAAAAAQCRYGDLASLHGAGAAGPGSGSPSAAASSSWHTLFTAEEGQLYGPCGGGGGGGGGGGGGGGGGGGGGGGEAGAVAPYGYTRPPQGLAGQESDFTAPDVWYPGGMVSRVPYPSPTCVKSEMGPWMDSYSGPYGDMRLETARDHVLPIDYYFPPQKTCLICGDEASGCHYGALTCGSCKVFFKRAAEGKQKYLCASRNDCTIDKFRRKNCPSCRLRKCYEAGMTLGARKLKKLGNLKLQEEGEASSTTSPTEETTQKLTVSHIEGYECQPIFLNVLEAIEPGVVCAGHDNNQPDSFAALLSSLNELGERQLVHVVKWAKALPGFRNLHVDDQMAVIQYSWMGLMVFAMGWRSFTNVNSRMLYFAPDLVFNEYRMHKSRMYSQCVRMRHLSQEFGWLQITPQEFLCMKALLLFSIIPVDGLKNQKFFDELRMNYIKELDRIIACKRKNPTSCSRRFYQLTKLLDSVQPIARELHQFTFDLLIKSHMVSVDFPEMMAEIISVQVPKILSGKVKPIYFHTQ
Method in brief: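 Stably transfected MDA-kb2 cells express luciferase from an MMTV promoter bearing both AR and GR response elements. Compounds plus 0.5 nM R1881 (final) were incubated 16 hr at 37C without CO2, then luminescence measured.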

[5] = biological target: Estrogen receptor (Homo sapiens) (UniProt P03372); assay: qHTS assay to identify small molecule antagonists of the estrogen receptor alpha (ER-alpha) signaling pathway using the BG1 cell line in the presence of 0.1 nM 17-beta-estradiol (AID 1259244); note: nearly all actives have a fitted effect of over 50% in size
Chain of Estrogen receptor (Homo sapiens) (P03372 whole entry, looked up): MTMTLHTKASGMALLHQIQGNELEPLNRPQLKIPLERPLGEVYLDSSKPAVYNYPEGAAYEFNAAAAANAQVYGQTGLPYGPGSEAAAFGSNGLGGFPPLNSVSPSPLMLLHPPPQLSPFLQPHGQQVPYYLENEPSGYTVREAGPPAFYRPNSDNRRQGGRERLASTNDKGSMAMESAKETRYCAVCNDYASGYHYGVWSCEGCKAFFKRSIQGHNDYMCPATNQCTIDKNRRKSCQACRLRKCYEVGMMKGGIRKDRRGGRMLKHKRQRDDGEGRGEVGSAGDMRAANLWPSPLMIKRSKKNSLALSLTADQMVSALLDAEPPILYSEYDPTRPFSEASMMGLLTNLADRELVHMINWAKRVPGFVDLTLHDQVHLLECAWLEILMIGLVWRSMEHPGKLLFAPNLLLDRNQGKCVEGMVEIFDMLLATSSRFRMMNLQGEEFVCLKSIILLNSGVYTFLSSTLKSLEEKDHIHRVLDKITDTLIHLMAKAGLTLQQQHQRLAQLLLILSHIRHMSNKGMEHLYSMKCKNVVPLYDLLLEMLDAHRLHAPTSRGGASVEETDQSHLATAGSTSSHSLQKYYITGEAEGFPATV
Method in brief: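 Antagonist mode: compounds in DMSO are pinned onto VM7Luc4E2 reporter cells, 0.1 nM final 17beta-estradiol is added, and after 22 h at 37C luciferase luminescence is measured with ONE-Glo.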

[6] = qHTS assay to identify small molecule HDAC inhibitors (AID 1259364);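 note: wild-type HCT-116 cells with endogenous class I/II HDAC activity; top concentration of the series differs between compounds; nearly all actives have a fitted effect of over 45% in size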
Method in brief: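 Cells (HCT-116, wild type) are seeded at 1,500 per well, incubated overnight, treated with compound in DMSO for 2 hr, then developed with HDAC-Glo I/II reagent for 30 min at room temperature.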

[7] = qHTS assay to identify small molecule HDAC inhibitors - cell viability counter screen (AID 1259365); note: series mostly up to about 92 µM; nearly all actives have a fitted effect of over 50% in size
Method in brief: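 Viability readout: CellTiter-Glo luminescence. Wild-type HCT-116 cells, 2hr compound treatment following overnight attachment at 37 C.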

[8] = qHTS assay to identify small molecule agonists of the sonic hedgehog signaling (Shh) pathway - cell viability counter screen (AID 1259366); note: nearly all actives have a fitted effect of over 50% in size
Method in brief: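 Viability measured fluorometrically (CellTiter-Fluor, 1hr, 37C) in 3T3 Gli1-Luc reporter cells after 23hr compound exposure within a 24hr incubation at 37C/5% CO2.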

[9] = qHTS assay to identify small molecule antagonists of the sonic hedgehog signaling (Shh) pathway - cell viability counter screen (AID 1259367); note: nearly all actives have a fitted effect of over 55% in size
Method in brief: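 Viability was read by CellTiter-Fluor fluorescence in the same wells, reagent added 23 hr into compound treatment and incubated 1 hr at 37C. The 3T3 Gli1-Luc reporter cells (2,000/well) received conditioned medium after compound and ran 24 hr.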

[10] = qHTS assay to identify small molecule agonists of the sonic hedgehog signaling (Shh) pathway (AID 1259368; calls by dose curve;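 note: NIH/3T3-derived 3T3Gli1-Luc cells carrying a stable Gli1-driven firefly luciferase reporter; series mostly up to about 92 µM; nearly all actives have a fitted effect of over 15% in size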)
Method in brief: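 Cells of a mouse NIH/3T3 clone stably expressing luciferase under the Gli1 transcriptional response element are exposed to test chemicals for 24 hr at 37 C. Pathway activation is detected as a rise in luminescence.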

[11] = qHTS assay to identify small molecule antagonists of the sonic hedgehog signaling (Shh) pathway (AID 1259369; calls by dose curve; note: nearly all actives have a fitted effect of over 45% in size; note: potency is the fitted concentration of half-maximal effect)
Method in brief: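 Cells are plated and held 4hr at 37 C, compounds (DMSO) are pinned in, conditioned medium is added to stimulate the pathway, and after 24hr luciferase reagent is added for 30min before luminescence is read.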

[12] = biological target: Estrogen receptor beta (Homo sapiens) (UniProt Q92731); assay: qHTS assay to identify small molecule agonists of the estrogen receptor beta (ER-beta) signaling pathway (AID 1259377; active = well fitted activation curve with a large enough effect in the signal ratio in the repeat runs, not every such curve was filed as active; the % refers to the signal ratio)
Chain of Estrogen receptor beta (Homo sapiens) (Q92731 whole entry, looked up): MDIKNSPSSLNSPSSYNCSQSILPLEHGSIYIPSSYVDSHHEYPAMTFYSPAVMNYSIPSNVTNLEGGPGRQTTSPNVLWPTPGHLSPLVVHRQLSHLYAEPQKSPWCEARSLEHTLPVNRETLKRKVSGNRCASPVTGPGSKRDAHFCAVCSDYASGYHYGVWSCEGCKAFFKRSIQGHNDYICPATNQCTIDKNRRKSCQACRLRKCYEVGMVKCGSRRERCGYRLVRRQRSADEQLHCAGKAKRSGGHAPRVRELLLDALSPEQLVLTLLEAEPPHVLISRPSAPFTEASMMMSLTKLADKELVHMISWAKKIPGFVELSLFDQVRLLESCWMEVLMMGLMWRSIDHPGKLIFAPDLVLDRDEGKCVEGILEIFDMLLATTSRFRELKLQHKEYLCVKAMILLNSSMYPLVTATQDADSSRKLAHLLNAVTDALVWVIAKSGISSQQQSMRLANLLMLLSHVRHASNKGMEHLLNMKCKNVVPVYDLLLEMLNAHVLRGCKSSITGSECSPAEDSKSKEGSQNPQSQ
Method in brief: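 A UAS-controlled beta-lactamase reporter in ER-beta-UAS-bla HEK293T cells reports receptor activation. Compounds act for 16 hr at 37C in 2% charcoal-stripped serum, and a FRET substrate is read by fluorescence after 2 hours.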

[13] = biological target: Estrogen receptor beta (Homo sapiens) (UniProt Q92731); assay: qHTS assay to identify small molecule antagonists of the estrogen receptor beta (ER-beta) signaling pathway (AID 1259378; active = well fitted inhibition curve with a large enough effect in the signal ratio in the repeat runs, not every such curve was filed as active; the % refers to the signal ratio)
Method in brief: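 Antagonist mode: compounds added to beta-lactamase reporter HEK293T ER-beta-UAS cells stimulated with E2 (1nM final), 16 hr at 37C. LiveBLAzer B/G FRET substrate, 2 hours room temperature, fluorescence read-out.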

[14] = qHTS assay to identify small molecule agonists of the androgen receptor (AR) signaling pathway in the presence of an antagonist - cell viability counter screen (AID 1259379);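 note: MDA-kb2 human breast cancer cells carrying an MMTV luciferase reporter; series mostly up to about 92 µM; nearly all actives have a fitted effect of over 25% in size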
Method in brief: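 Cytotoxicity is assessed by CellTiter-Fluor in MDA-kb2 cells carrying an MMTV-driven luciferase reporter. Cells receive 3.0uM nilutamide plus compounds at 15 concentrations and incubate 16 hr at 37C without CO2 before fluorescence reading.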

[15] = qHTS assay to identify small molecule antagonists of the estrogen receptor beta (ER-beta) signaling pathway - cell viability counter screen (AID 1259382);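 note: HEK293T cells carrying ER-beta-UAS-bla reporter stimulated with estradiol; series mostly up to about 92 µM; nearly all actives have a fitted effect of over 55% in size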
Method in brief: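 Cytotoxicity counter screen multiplexed with the beta-lactamase antagonist assay: GripTite HEK293T ER-beta-bla cells were treated 16 hr with test chemicals in the presence of 1nM 17-beta-estradiol, and viability was measured by CellTiter-Glo.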

[16] = biological target: Estrogen receptor (Homo sapiens) (UniProt P03372); assay: qHTS assay to identify small molecule agonists of the estrogen receptor alpha (ER-alpha) signaling pathway in the presence of an antagonist (AID 1259383; calls by dose curve; note: top concentration of the series differs between compounds; nearly all actives have a fitted effect of over 15% in size)
Method in brief: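 Agonist-mode confirmation in the presence of the ER antagonist ICI-182,780 at 10.0nM final. Breast-derived VM7Luc4E2 reporter cells were exposed to compounds for 22hr, and ERE-driven luciferase was quantified by luminescence.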

[17] = qHTS assay to identify small molecule agonists or antagonists of the thyroid stimulating hormone receptor (TSHR) signaling pathway - wild type cell line counter screen (AID 1259384; calls by dose curve)
Method in brief: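 Counter screen in untransfected Hek293: compounds (15-point titration, triplicate) plus phosphodiesterase inhibitor Ro20-1724 added after 18 h plating; 30 min RT. Intracellular cAMP via competitive d2/cryptate immunoassay, 1 h incubation.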

[18] = qHTS assay to identify small molecule agonists of the estrogen receptor beta (ER-beta) signaling pathway - cell viability counter screen (AID 1259380); note: nearly all actives have a fitted effect of over 30% in size
Method in brief: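 Cytotoxicity is measured in parallel with the reporter screen: after 16 hr compound exposure at 37C and a 2 hr LiveBLAzer step, CellTiter-Glo is added to the same ER-beta-UAS-bla HEK293T wells and luminescence read after 30 min.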

[19] = biological target: Androgen receptor (Homo sapiens) (UniProt P10275); assay: qHTS assay to identify small molecule agonists of the androgen receptor (AR) signaling pathway in the presence of an antagonist (AID 1259381; calls by dose curve; note: nearly all actives have a fitted effect of over 15% in size)
Method in brief: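 Agonist-mode confirmation screen: human MDA-kb2 cells stably expressing luciferase under an MMTV promoter bearing AR and GR response elements, co-treated with 3.0uM nilutamide (final). Luminescence measured after 16hr compound incubation.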

[20] = qHTS assay to identify small molecule phospholipidosis (PLD) inducers (AID 1259344; active = well fitted curve in the direction sought with a large enough effect; an effect the other way counts as inactive or inconclusive)
Method in brief: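 Phospholipid accumulation was scored by imaging: fixed, Hoechst-counterstained HepG2 cells stained with LipidTOX Red after 24 h compound exposure at 37 C. Read-outs were pit count and pit intensity per well or per cell, with amiodarone and DMSO controls.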

## Nc1cccc(S(=O)(=O)O)c1
[1]
  Potency: inactive
[2]
  Potency: inactive
[3]
  outcome: inactive
[4]
  Potency: inactive
[5]
  Potency: inactive
[6]
  Potency: inactive
[7]
  outcome: inactive
[8]
  Potency: inactive
[9]
  Potency: inactive
[10]
  Potency: inactive
[11]
  Potency: inactive
[12]
  outcome: inactive
[13]
  Potency: inactive
[14]
  Potency: inactive
[15]
  outcome: inactive
[16]
  Potency: inactive
[17]
  outcome: inactive

## NC(=O)NS(=O)(=O)c1ccc(Cl)cc1
[1]
  Potency: inactive
[2]
  Potency: inactive
[3]
  outcome: inactive
[4]
  Potency: inactive
[6]
  Potency: inactive
[9]
  Potency: inactive
[10]
  Potency: inactive
[11]
  Potency: inactive
[14]
  Potency: inactive
[18]
  Potency: inactive
[19]
  Potency: inactive
[15]
  outcome: inactive
[16]
  Potency: inactive
[17]
  outcome: inactive

## OC[C@H]1O[C@@H](O[C@H]2[C@H](O)[C@@H](O)[C@H](O)O[C@@H]2CO)[C@H](O)[C@@H](O)[C@H]1O
[1]
  Potency: inactive
[2]
  Potency: inactive
[3]
  outcome: inactive
[4]
  Potency: inactive
[5]
  Potency: inactive
[6]
  Potency: inactive
[7]
  outcome: inactive
[8]
  Potency: inactive
[9]
  Potency: inactive
[10]
  Potency: inactive
[11]
  Potency: inactive
[12]
  outcome: inactive
[13]
  Potency: inactive
[14]
  Potency: inactive
[19]
  Potency: inactive
[15]
  outcome: inactive
[16]
  Potency: inactive
[17]
  outcome: inactive

## CC(Oc1c(Cl)cccc1Cl)C1=NCCN1 (stereo not drawn)
[1]
  Potency: inactive
[2]
  Potency: inactive
[3]
  outcome: inactive
[4]
  Potency: inactive
[6]
  Potency: inactive
[7]
  outcome: inactive
[8]
  Potency: inactive
[9]
  Potency: inactive
[10]
  Potency: inactive
[11]
  Potency: 13.3 µM (active)
[12]
  outcome: inactive
[13]
  Potency: inactive
[14]
  Potency: inactive
[18]
  Potency: inactive
[19]
  Potency: inactive
[15]
  outcome: inactive
[17]
  outcome: inactive

## Cc1cc(S(=O)(=O)O)c(N)cc1Cl
[1]
  Potency: inactive
[2]
  Potency: inactive
[3]
  outcome: inactive
[4]
  Potency: inactive
[6]
  Potency: inactive
[7]
  outcome: inactive
[8]
  Potency: inactive
[9]
  Potency: inactive
[10]
  Potency: inactive
[11]
  Potency: inactive
[12]
  outcome: inactive
[13]
  Potency: inactive
[14]
  Potency: inactive
[18]
  Potency: inactive
[19]
  Potency: inactive
[15]
  outcome: inactive
[16]
  Potency: inactive

## C[C@@H](N)C(=O)O
[1]
  Potency: inactive
[2]
  Potency: inactive
[3]
  outcome: inactive
[4]
  Potency: inactive
[20]
  outcome: inactive
[6]
  Potency: inactive
[7]
  outcome: inactive
[8]
  Potency: inactive
[9]
  Potency: inactive
[11]
  Potency: 21.1 µM (active)
[14]
  Potency: inactive
[18]
  Potency: inactive
[19]
  Potency: inactive
[15]
  outcome: inactive
[17]
  outcome: inactive

## Cn1cnc2c(F)c(Nc3ccc(Br)cc3Cl)c(C(=O)NOCCO)cc21
[1]
  Potency: inactive
[2]
  Potency: inactive
[3]
  outcome: inactive
[4]
  Potency: 5.96 µM (active)
[20]
  outcome: inactive
[6]
  Potency: inactive
[7]
  outcome: inactive
[9]
  Potency: inactive
[11]
  Potency: inactive
[12]
  outcome: inactive
[13]
  Potency: inactive
[14]
  Potency: inactive
[18]
  Potency: inactive
[19]
  Potency: inactive
[15]
  outcome: inactive

## Cc1ccsc1C(=CCCN1CCC[C@@H](C(=O)O)C1)c1sccc1C
[1]
  Potency: inactive
[2]
  Potency: inactive
[3]
  outcome: inactive
[4]
  Potency: inactive
[5]
  Potency: inactive
[20]
  outcome: inactive
[6]
  Potency: inactive
[7]
  outcome: inactive
[8]
  Potency: inactive
[9]
  Potency: inactive
[10]
  Potency: inactive
[11]
  Potency: inactive
[12]
  outcome: inactive
[13]
  Potency: inactive
[14]
  Potency: inactive
[18]
  Potency: inactive
[19]
  Potency: inactive
[15]
  outcome: inactive
[16]
  Potency: inactive
[17]
  outcome: inactive

— PubChem BioAssay (Tox21)
